# Screening data from PubChem.
# Hits are enriched below; roughly 19% of the tested compounds scored in any of these assays.
# ELG1 repair inh: qHTS screen for small molecules that inhibit ELG1-dependent DNA repair in human embryonic kidney (HEK293T) cells expressing luciferase-tagged ELG1 | HEK293T ELG1-luciferase reporter, luminescence, 16 h; DNA damage induced by 5-fluorouridine | Potency, µM (doses to about 46.1 µM), for inactives: at the highest dose activity change, negative = inhibition, usual class: inhibitors | actives 2.3% (n = 330,000) | AID 504467, 2011; further: potency means the concentration at half of the fitted maximal effect; nearly all actives have a fitted effect of over 55% in size
#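 Luminescence from the luciferase reporter, measured 30 min after ONE-Glo reagent at room temperature, was the read-out. Beforehand, 2,000 cells per well were exposed for 16 hr at 37 °C to 5-fluorouridine together with compound or vehicle.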
# HT1080 IDH1KD tx: qHTS for induction of synthetic lethality in tumor cells producing 2HG: qHTS for the HT-1080-IDH1KD cell line | HT-1080 IDH1 knockdown viability, ATP luminescence, 48 h | Potency, µM (doses to about 46.1 µM), inactives show top-dose activity, negative = toxicity, hits mostly cytotoxic | actives 2% (n = 360,000) | AID 686971, 2013;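 further: potency means the concentration at half of the fitted maximal effect; 0% = DMSO wells and -100% = cell-free medium wells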
#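 Cytotoxicity counter-line: IDH1KD HT-1080, 48 h, CellTiter-Glo. Curves classed by r2, magnitude and activity.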
# HT1080NT lethal: qHTS for induction of synthetic lethality in tumor cells producing 2HG: qHTS for the HT-1080-NT fibrosarcoma cell line | HT-1080-NT fibrosarcoma viability, CellTiter-Glo ATP luminescence, 48 h | Potency, µM (series often up to 46.1 µM), inactives show at the highest dose activity, negative = less viability, actives largely listed as cytotoxic | actives 1.6% (n = 360,000);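 further: NT is the 2HG producing partner of a matched IDH1 knockdown line; potency means the concentration at half of the fitted maximal effect; 0% = DMSO-treated cells and -100% = media-only wells without cells; nearly all actives have a fitted effect of over 55% in size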
#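 A 48-hour cytotoxicity screen used HT-1080-NT cells plated 2 hours before compound delivery. ATP-based CellTiter-Glo luminescence measured viability, normalized to DMSO and no-cell controls.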
# TDP1 cell noCPT: qHTS for Inhibitors of human tyrosyl-DNA phosphodiesterase 1 (TDP1): qHTS in cells in absence of CPT | DT40 Tdp1-/- hTDP1 cells, no CPT, ATP luminescence, 48 h | Potency, µM (titrated, usually from 46.2 µM), inactives show top-dose activity change, negative = growth inhibition, most hits filed as inhibitors | actives 15% (n = 420,000); further: potency means the concentration at half of the fitted maximal effect; nearly all actives have a fitted effect of over 55% in size
#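 A cellular qHTS used chicken DT40 cells lacking endogenous Tdp1 but carrying stably transfected human TDP1. Compounds were applied without camptothecin, and cell growth kinetics were judged by ATP-dependent luminescence after ≥48 hr.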
# TDP1 cell CPT: qHTS for Inhibitors of human tyrosyl-DNA phosphodiesterase 1 (TDP1): qHTS in cells in presence of CPT; chicken DT40 Tdp1-/-;hTDP1 cells + 20 nM CPT, ATP luminescence, 48 h; Potency, µM (highest dose often 46.2 µM), for inactives: at the highest dose activity change, negative = growth inhibition, most hits filed as inhibitors; actives 12% (n = 420,000); further: potency means the concentration at half of the fitted maximal effect; nearly all actives have a fitted effect of over 55% in size
#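 Cell growth measured by CellTiter-Glo luminescence after a minimum 48 h, 37 C compound exposure with 20 nM CPT in Tdp1-knockout DT40 cells stably expressing hTDP1, seeded 400/well; qHTS titration format.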
# IL-1B inflam inh: qHTS for Inhibitors of Inflammasome Signaling: IL-1-beta AlphaLISA Primary Screen; THP-1 LPS/ATP IL-1B secretion, AlphaLISA, 16 h; hits give low values; activity change, % at 57.5 µM; AID 743279, 2014; actives 4.7% (n = 360,000); in the data active means activity change below about -50%; inconclusive means mostly about -30% to -49%
#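 Secreted IL-1B measured by AlphaLISA bead assay after 16 h compound exposure of THP-1 cells; compounds (final up to 57.5 uM) added 1 h before LPS (250 ng/mL) and ATP (1.25 mM) stimulation; lower signal means less secretion.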
# Numbers without * were called inactive; ? = inconclusive; . = not tested or not shown; [ ] = another dose, or the depositor's remark. Unless noted, the call rests on the fitted dose curve; in most records, active means well fitted curve in the direction sought with a large enough effect; inconclusive means small, poorly fitted or top-dose-only effect, or another doubt; inactive means no such curve, though single readings can be large; an effect the other way counts as inactive or inconclusive. Unless noted, on the % scale 0 is the no-effect control and ±100 the full control effect.
SMILES,ELG1 repair inh,HT1080 IDH1KD tx,HT1080NT lethal,TDP1 cell noCPT,TDP1 cell CPT,IL-1B inflam inh
O=C(Nc1nnc(-c2ccc(Cl)s2)o1)C1CCCCC1,.,-7%,-8%,?,15µM*,-13
CCOc1ccccc1NC(=O)CSc1ccc2nc(-c3ccccc3)cn2n1,.,.,.,21µM*,?,.
Nc1cc(-c2ccc(Br)cc2)[nH]n1,13µM*,-19%,-12%,?,?,-9
N#CC[n+]1cccc(Br)c1,.,.,.,1%,2%,.
COc1ccc(-c2csc(NC(=S)NC(=O)/C=C/c3ccccc3)n2)cc1Br,2%,-19%,-16%,23µM*,?,3
Cc1ccc(C(=O)CSc2ncc3c(n2)-c2ccccc2N(Cc2ccc(Cl)cc2)S3(=O)=O)cc1,.,.,.,-5%,-16%,.
O=C(NCc1ccco1)C(c1ccccc1)N(C(=O)Cc1cccs1)c1ccccc1F (centres undefined),18µM*,2%,14%,26µM*,?,?
Cc1cccc(C)c1NC(=O)C(c1cccc2ccccc12)n1c(=O)c(-c2cc3ccccc3[nH]2)nc2ccccc21 (centres undefined),.,-8%,-10%,9.2µM*,13µM*,54
O=S(=O)(NCCS(=O)(=O)N1CCN(c2ccccc2)CC1)c1ccccc1,7%,-7%,-13%,?,-19%,-5
CC(C)C(=O)Nc1cccc(COc2ccc(CN(Cc3ccccc3)C(=O)OC(C)(C)C)cc2)c1,.,-15%,-7%,16µM*,?,-6
CCCN1CCC(NCc2cn(C)nc2-c2ccc(Oc3ccccc3)cc2)CC1,8%,?,?,4.6µM*,5.2µM*,0
O=C(c1ccc(Cl)cc1)N1CCN(CCOc2ccccc2)CC1,-22%,-8%,-1%,-12%,0%,-7
O=C(Cc1ccccc1Cl)NO,.,20%,15%,?,-1%,.
COc1cccc(CNC(=O)C2CCN(S(=O)(=O)c3ccc4c(c3)OCCO4)CC2)c1,-9%,0%,-2%,-16%,-24%,-5
O=C1C[C@H](c2ccc(O)cc2)Oc2cc(O[C@@H]3O[C@H](CO)[C@@H](O)[C@H](O)[C@H]3O)cc(O[C@@H]3O[C@H](CO)[C@@H](O)[C@H](O)[C@H]3O)c21,?,17%,19%,3%,7%,17
Cc1ccc(NC(=O)c2ccc(C(C)(C)C)cc2)cc1[N+](=O)[O-],?,-3%,0%,-25%,-13%,-6
O=C(CCS(=O)(=O)c1nc(-c2cccs2)cc(C(F)(F)F)n1)Nc1cc(Br)ccc1O,.,.,.,1.2µM*,0.65µM*,.
CC(C)c1ccc(NC(=O)c2sccc2-n2cccc2)cc1,?,-1%,-10%,?,?,16
NC(=O)c1nsc(C(=O)N(Cc2ccccc2Cl)C(C(=O)NCC2CCCO2)c2ccc(O)cc2)c1N (centres undefined),4%,-15%,-18%,-12%,8%,-2
COc1ccc(S(=O)(=O)Nc2cccc(-c3ccc(N4CCCCCC4)nn3)c2)cc1,.,.,.,?,16µM*,.
Cc1ccccc1NC(=O)c1cc2c(C)nc3ccccc3c2o1,?,11%,11%,23µM*,?,-17
C/C=C1\NC(=O)[C@H](CC(N)=O)N(C)C(=O)C([C@@H](C)O)NC(=O)C(CCCc2ccc(OC)cc2)NC(=O)[C@H](C(C)C)NC(=O)/C(=C\C)NC(=O)[C@H](O)[C@@H](C[C@@H](O)CCCCCCC)NC(=O)[C@H](C)NC(=O)CN(C)C(=O)[C@H](CCC(N)=O)NC1=O (some centres undefined),.,?,-29%,8.2µM*,7.3µM*,50
OC[C@@H]1O[C@@H](n2cnc3c(N[C@H]4CCC[C@@H]4O)ncnc32)[C@H](O)[C@H]1O,.,.,.,-3%,6%,.
O=c1ccn([C@@H]2O[C@H](COP(=O)(O)O)[C@@H](O)[C@H]2O)c(=O)[nH]1,.,.,.,-21%,?,.
O=C(COc1ccccc1)NCC(=O)N/N=C/c1cc(Br)ccc1OCc1ccccc1,?,?,-22%,16µM*,23µM*,-53*
SMILES,ELG1 repair inh,HT1080 IDH1KD tx,HT1080NT lethal,TDP1 cell noCPT,TDP1 cell CPT,IL-1B inflam inh
Cc1ncc(CO)c(CNc2ccc(Oc3ccccc3)cc2)c1O,?,?,-19%,6.5µM*,13µM*,4
Cc1c(C(=O)OC2CCCCC2)[nH]c2c1C(=O)CC(c1ccc(C(C)(C)C)cc1)C2 (centres undefined),.,.,.,18µM*,21µM*,.
C[C@H](CO)N1C[C@H](C)[C@@H](CN(C)Cc2ccc(-c3ccccc3)cc2)Oc2ncc(C#C[C@@H](C)O)cc2C1=O,.,-23%,-23%,?,?,-21
Clc1ccccc1-c1ccc2nccn2c1,.,13%,20%,-12%,-23%,2
CC(C)N(C(=O)[C@H]1C[C@H](CC(=O)NC(C)(C)C)C(=O)N2CCc3c([nH]c4cc(-c5ccco5)ccc34)[C@]12C)C(C)C,-18%,-23%,-22%,?,?,-67*
O=C(N/N=C\c1cccc([N+](=O)[O-])c1O)C1COc2ccccc2O1 (centres undefined),8%,?,?,5.2µM*,5.2µM*,85
Cc1ccc(Oc2ccc(OCC(=O)NC3CCS(=O)(=O)C3)cc2)cc1 (centres undefined),12µM*,?,?,16µM*,23µM*,-19
N#C/C(=C\c1cc(Cl)cc(Cl)c1)c1cccnc1,.,.,.,-14%[92.5 µM],2%[92.5 µM],.
COC(=O)[C@@]12CCCN1[C@H](c1ccc(-c3ccc(OC)cc3)cc1)[C@@H]1C(=O)N(C)C(=O)[C@@H]12,-29%,-1%,-2%,21µM*,18µM*,7
O=C(c1ccncc1)N(c1ccc2oc3c(c2c1)CCCC3)S(=O)(=O)c1ccc(F)cc1,5%,?,-24%,?,?,-138*
COc1ccc(NC(=O)CCCN2C(=O)CN(C)C2=O)cc1Cl,16%,13%,12%,-9%,18%,10
Cc1ccc(CN2CCC(c3cc(-c4cccs4)n[nH]3)CC2)cc1,-9%,?,?,?,?,-86*
